# Reference: PubChem BioAssay (EPA / NIEHS)
# Inconclusive results are not listed. Calls of active or inactive are those of the source. How the source made its calls, unless noted: active means hit-call score of the fitted dose curve at least 0.9, where 1 is the maximum; inactive means score below 0.9.
# Tests used:
# [1] = read-out: Monocyte Chemoattractant Protein-1 (MCP1), CCL2 (gene 6347); test: BSK_SAg_MCP1: BioMAP Diversity Plus: SAg Assay for Monocyte Chemoattractant Protein-1 (MCP1) Biomarker Activity (AID 2283090); conditions: primary human HUVEC with PBMC; actives raise or lower the signal
# Method in brief: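 MCP-1 levels in the endothelial–PBMC SAg co-culture were quantified by ELISA at 24 h post-dosing; both increases and decreases versus DMSO scored. Cytotoxicity monitored by SRB total protein in parallel cultures.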
# [2] = read-out: E-selectin (Homo sapiens) (UniProt P16581); test: BSK_SAg_Eselectin: BioMAP Diversity Plus: SAg Assay for Eselectin Biomarker Activity (AID 2283091); conditions: primary human HUVEC with PBMC; actives raise or lower the signal
# Method in brief: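 Human umbilical vein endothelial cells co-cultured with peripheral blood mononuclear cells, SAg system. E-selectin is measured by ELISA 24 h after dosing and fitted bidirectionally against DMSO. Cytotoxicity is checked by SRB staining of parallel cultures.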
# [3] = read-out: Monokine induced gamma interferon (MIG), CXCL9 (gene 4283); test: BSK_SAg_MIG: BioMAP Diversity Plus: SAg Assay for Monokine induced gamma interferon (MIG) Biomarker Activity (AID 2283092); conditions: primary human HUVEC with PBMC; actives raise or lower the signal
# Method in brief: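 Values reflect bidirectional fitting of ELISA-measured MIG against DMSO vehicle, taken 24 h after dosing of a co-culture of human umbilical vein endothelial cells and peripheral blood mononuclear cells.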
# [4] = BSK_SAg_PBMCCytotoxicity: PBMC Cytotoxicity Assessment in the BioMAP Diversity Plus: SAg Assay (AID 2283093); conditions: primary human HUVEC with PBMC;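 further: PBMC viability measured as Alamar Blue reduction fluorescence at 546/580 nm; fitted both ways against DMSO so a hit may be loss or gain of signal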;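 on AC50: PBMC superantigen activated with SEB plus TSST-1 one hour after compound addition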
# Method in brief: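 Human umbilical vein endothelial cells co-cultured with PBMC; PBMC (75,000/well) pre-treated with compound 1 h, then activated with SEB and TSST-1 (20 ng/mL final each) for 90 h. Alamar Blue added 6 h, fluorescence 546/580 nm; bidirectional fit versus DMSO.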
# [5] = read-out: Interleukin-8 (IL8), CXCL8 (gene 3576); test: BSK_SAg_IL8: BioMAP Diversity Plus: SAg Assay for Interleukin-8 (IL8) Biomarker Activity (AID 2283094); conditions: primary human HUVEC with PBMC; actives raise or lower the signal
# Method in brief: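 In this co-culture of human umbilical vein endothelium with peripheral blood mononuclear cells, IL-8 is assayed by ELISA at 24 h. DMSO serves as baseline for bidirectional curve fitting.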
# [6] = BSK_SAg_Proliferation: Cell Proliferation Assessment in the BioMAP Diversity Plus: SAg Assay (AID 2283095); conditions: primary human HUVEC with PBMC;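 further: relative cell number as total protein by SRB absorbance in sub-confluent culture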
# Method in brief: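 Readout is SRB-stained protein (560 nm) in a primary human HUVEC and PBMC co-culture; sub-confluent cultures are read at 96 h. Activity is fitted bidirectionally using DMSO as baseline.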
# [7] = BSK_SAg_SRB: Viability Assessment in the BioMAP Diversity Plus: SAg Assay (AID 2283096); conditions: primary human HUVEC with PBMC;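 further: cells read one day after compound addition; hits may be either gain or loss of signal compared with DMSO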
# Method in brief: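 Endothelial/PBMC primary human co-culture; compound 24 h; fix 10% TCA, stain 0.1% SRB, A560; protein content as cytotoxicity proxy; bidirectional curve fit, DMSO = baseline.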
# [8] = biological target: human CYP19A1, CYP19A1 (gene 1588) (UniProt P11511); test: NVS_ADME_hCYP19A1: NovaScreen (NVS) CYP450-related Enzyme Activity (ADME) Assay for human CYP19A1 (AID 2283098; active means hit-call score of the fitted dose curve at least 0.9, where 1 is the maximum;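 on AC50: potency for inhibitors seen as loss of fluorescent enzyme signal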)
# human CYP19A1, CYP19A1 (gene 1588), sequence (P11511 whole entry, looked up): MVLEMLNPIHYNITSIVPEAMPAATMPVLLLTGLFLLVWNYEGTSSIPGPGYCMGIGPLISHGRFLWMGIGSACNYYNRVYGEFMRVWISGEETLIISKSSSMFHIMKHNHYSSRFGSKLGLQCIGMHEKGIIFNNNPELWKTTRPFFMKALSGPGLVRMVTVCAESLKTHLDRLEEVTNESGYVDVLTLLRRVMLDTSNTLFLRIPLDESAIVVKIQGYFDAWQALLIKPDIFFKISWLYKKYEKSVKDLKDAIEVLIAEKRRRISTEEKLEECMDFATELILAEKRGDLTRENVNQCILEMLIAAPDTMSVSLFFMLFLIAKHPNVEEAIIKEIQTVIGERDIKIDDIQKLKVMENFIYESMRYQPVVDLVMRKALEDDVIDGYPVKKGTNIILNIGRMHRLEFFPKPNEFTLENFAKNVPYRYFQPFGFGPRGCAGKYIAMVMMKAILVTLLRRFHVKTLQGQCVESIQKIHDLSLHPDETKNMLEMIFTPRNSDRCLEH
# Method in brief: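 Cell-free enzyme assay with recombinant protein and a specific fluorogenic substrate, read by fluorescence intensity 0.5 h after dosing. Primary screen ran in duplicate at 10 uM; actives were retested in concentration series. Loss of signal versus acetonitrile baseline.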
# [9] = biological target: human CYP2A6, CYP2A6 (gene 1548) (UniProt P11509); test: NVS_ADME_hCYP2A6: NovaScreen (NVS) CYP450-related Enzyme Activity (ADME) Assay for human CYP2A6 (AID 2283099; active means hit-call score of the fitted dose curve at least 0.9, where 1 is the maximum)
# human CYP2A6, CYP2A6 (gene 1548), sequence (P11509 whole entry, looked up): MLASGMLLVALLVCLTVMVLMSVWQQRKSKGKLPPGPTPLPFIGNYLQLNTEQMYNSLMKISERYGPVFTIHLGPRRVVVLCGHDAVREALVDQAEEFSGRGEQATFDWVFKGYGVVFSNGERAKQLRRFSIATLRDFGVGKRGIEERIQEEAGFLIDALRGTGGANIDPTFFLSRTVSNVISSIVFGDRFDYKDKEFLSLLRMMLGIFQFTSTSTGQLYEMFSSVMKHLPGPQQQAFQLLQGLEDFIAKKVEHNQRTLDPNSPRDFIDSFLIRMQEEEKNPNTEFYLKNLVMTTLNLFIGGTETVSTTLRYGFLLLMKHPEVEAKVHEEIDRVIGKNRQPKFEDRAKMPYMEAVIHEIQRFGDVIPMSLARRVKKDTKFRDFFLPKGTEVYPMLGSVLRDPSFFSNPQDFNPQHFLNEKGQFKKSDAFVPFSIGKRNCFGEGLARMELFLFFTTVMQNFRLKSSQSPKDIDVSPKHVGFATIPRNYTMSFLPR
# Method: NVS_ADME_hCYP2A6 is a biochemical, single-readout assay that uses extracted gene-proteins from insect cells in a cell-free assay. Measurements were taken 0.5 hour after chemical dosing in a 96-well plate.NVS_ADME_hCYP2A6 is one of one assay component(s) measured or calculated from the NVS_ADME_hCYP2A6 assay. It is designed to make measurements of enzyme activity, a form of enzyme reporter, as detected with fluorescence intensity signals by Fluorescence technology.Data from the assay component NVS_ADME_hCYP2A6 was analyzed into 1 assay endpoint. This assay endpoint, NVS_ADME_hCYP2A6, was analyzed in the positive analysis fitting direction relative to Acetonitrile as the negative control and baseline of activity. Using a type of enzyme reporter, loss-of-signal activity can be used to understand changes in the enzymatic activity as they relate to the gene CYP2A6. Furthermore, this assay endpoint can be referred to as a primary readout, because this assay has produced multiple assay endpoints where this one serves a enzymatic activity function. To generalize the intended target to other relatable targets, this assay endpoint is annotated to the cyp intended target family, where the subfamily is xenobiotic metabolism.
# Binding assays used specific radioligands (tritiated, iodinated) with non-radioactive competitive displacement ligands in agonist or antagonist protocols (as indicated) and various reference compounds and inhibitors to titrate specific binding to receptors and transporters. Most enzyme assays (CYPs, kinases, phosphatases, proteases, HDACs) used recombinant protein and specific substrates (fluorescence mostly, some colorimetric and radioactive) and inhibitors, followed by a biochemical separation of substrate and product. All assays for the biochemical HTS were initially run in duplicate at a single concentration (10 uM for CYP450 assays and 25 uM for all others). Assay-chemical combinations meeting a pre-defined threshold (e.g., 30% inhibition and other criteria defined below) were then run in singleton concentration-response format with maximum concentration of 20 uM for CYPs and 50 uM for all others. Each assay was run with positive and negative controls, and concurrent controls on every plate. The follow-up (secondary) screen tested active chemical-pairs in concentration series, as well as a few additional assays not tested in the primary screen, some selected negative inactives, and several cases re-run in the concentration series for confirmatory purposes.
# [10] = biological target: human CYP1A1, CYP1A1 (gene 1543) (UniProt P04798); test: NVS_ADME_hCYP1A1: NovaScreen (NVS) CYP450-related Enzyme Activity (ADME) Assay for human CYP1A1 (AID 2283100; active means hit-call score of the fitted dose curve at least 0.9, where 1 is the maximum)
# human CYP1A1, CYP1A1 (gene 1543), sequence (P04798 whole entry, looked up): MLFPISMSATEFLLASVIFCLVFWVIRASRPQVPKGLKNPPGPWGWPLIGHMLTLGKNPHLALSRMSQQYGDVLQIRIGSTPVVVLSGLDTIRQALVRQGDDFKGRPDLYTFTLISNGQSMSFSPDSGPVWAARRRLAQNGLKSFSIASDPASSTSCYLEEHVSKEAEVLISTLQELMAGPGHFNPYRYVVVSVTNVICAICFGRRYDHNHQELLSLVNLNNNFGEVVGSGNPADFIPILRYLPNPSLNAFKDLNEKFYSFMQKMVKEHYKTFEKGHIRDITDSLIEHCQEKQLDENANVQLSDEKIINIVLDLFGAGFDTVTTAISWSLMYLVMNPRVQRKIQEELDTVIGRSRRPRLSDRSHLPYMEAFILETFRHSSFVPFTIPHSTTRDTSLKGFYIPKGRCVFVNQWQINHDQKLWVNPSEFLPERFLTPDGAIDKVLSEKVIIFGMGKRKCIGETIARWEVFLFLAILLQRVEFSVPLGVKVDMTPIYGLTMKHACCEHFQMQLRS
# Method in brief: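 Recombinant CYP1A1 with a fluorogenic substrate, cell-free, read 1 h after dosing; acetonitrile as negative control. Single-concentration screen at 10 uM in duplicate, then concentration-response up to 20 uM for chemicals meeting ~30% inhibition threshold.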
# E-selectin (Homo sapiens), sequence (P16581 whole entry, looked up): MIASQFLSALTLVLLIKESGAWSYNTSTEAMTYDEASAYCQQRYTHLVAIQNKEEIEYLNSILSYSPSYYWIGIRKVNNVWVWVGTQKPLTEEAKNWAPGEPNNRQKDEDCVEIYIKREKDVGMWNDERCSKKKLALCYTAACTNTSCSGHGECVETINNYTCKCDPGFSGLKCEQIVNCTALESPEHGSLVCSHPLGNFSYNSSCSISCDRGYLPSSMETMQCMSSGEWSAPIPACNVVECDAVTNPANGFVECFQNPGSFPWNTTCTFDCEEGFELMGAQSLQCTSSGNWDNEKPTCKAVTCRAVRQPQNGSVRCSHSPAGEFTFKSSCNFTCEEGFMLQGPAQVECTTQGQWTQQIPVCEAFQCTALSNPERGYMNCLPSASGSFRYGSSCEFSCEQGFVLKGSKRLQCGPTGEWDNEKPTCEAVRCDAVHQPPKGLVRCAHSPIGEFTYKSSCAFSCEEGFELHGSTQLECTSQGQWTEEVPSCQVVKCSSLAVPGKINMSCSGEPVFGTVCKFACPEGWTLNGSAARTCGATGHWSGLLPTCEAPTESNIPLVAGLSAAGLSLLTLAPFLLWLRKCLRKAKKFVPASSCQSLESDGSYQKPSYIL
smiles,measurement,setting,value
C[Si](Cn1cncn1)(c1ccc(F)cc1)c1ccc(F)cc1,AC50,[1],28.9 µM (active)
same,AC50,[2],19.8 µM (active)
same,outcome,[3],inactive
same,outcome,[4],inactive
same,AC50,[5],16.8 µM (active)
same,AC50,[6],22.5 µM (active)
same,outcome,[7],inactive
same,AC50,[8],3.78 µM (active)
same,AC50,[9],1.75 µM (active)
same,AC50,[10],3.27 µM (active)
Cc1nn(-c2cc(NS(C)(=O)=O)c(Cl)cc2Cl)c(=O)n1C(F)F,outcome,[1],inactive
same,outcome,[2],inactive
same,outcome,[3],inactive
same,outcome,[5],inactive
same,outcome,[6],inactive
same,outcome,[7],inactive
CCc1cnc(C2=NC(C)(C(C)C)C(=O)N2)c(C(=O)O)c1 (stereo not given),outcome,[1],inactive
same,outcome,[2],inactive
same,outcome,[3],inactive
same,outcome,[4],inactive
same,outcome,[5],inactive
same,outcome,[6],inactive
same,outcome,[7],inactive
CC(COc1ccc(Oc2ccccc2)cc1)Oc1ccccn1 (stereo not given),outcome,[1],inactive
same,outcome,[2],inactive
same,outcome,[3],inactive
same,AC50,[4],12 µM (active)
same,outcome,[5],inactive
same,AC50,[6],26.7 µM (active)
same,AC50,[7],7.1 µM (active)
CCCCN(CC)c1c([N+](=O)[O-])cc(C(F)(F)F)cc1[N+](=O)[O-],outcome,[1],inactive
same,AC50,[2],27.6 µM (active)
same,outcome,[3],inactive
same,AC50,[4],24.4 µM (active)
same,outcome,[5],inactive
same,AC50,[6],18.9 µM (active)
same,outcome,[7],inactive
same,AC50,[8],1.93 µM (active)
C#CCC1=C(C)C(OC(=O)C2C(C=C(C)C)C2(C)C)CC1=O (stereo not given),AC50,[1],30 µM (active)
same,AC50,[2],31.3 µM (active)
same,AC50,[3],36.6 µM (active)
same,AC50,[4],32.9 µM (active)
same,AC50,[5],26 µM (active)
same,AC50,[6],34 µM (active)
same,AC50,[7],26.9 µM (active)
CCOP(=S)(OCC)Oc1ccc2c(C)c(Cl)c(=O)oc2c1,outcome,[1],inactive
same,AC50,[2],5.21 µM (active)
same,outcome,[3],inactive
same,outcome,[4],inactive
same,outcome,[5],inactive
same,AC50,[6],5.08 µM (active)
same,outcome,[7],inactive
same,AC50,[10],0.352 µM (active)
O=c1ccc(=O)[nH][nH]1,outcome,[1],inactive
same,outcome,[2],inactive
same,outcome,[3],inactive
same,outcome,[4],inactive
same,outcome,[5],inactive
same,outcome,[6],inactive
same,outcome,[7],inactive
CCCCOC(=O)[C@@H](C)Oc1ccc(Oc2ccc(C#N)cc2F)cc1,outcome,[1],inactive
same,outcome,[2],inactive
same,outcome,[3],inactive
same,outcome,[4],inactive
same,outcome,[5],inactive
same,outcome,[6],inactive
same,outcome,[7],inactive
CON=C(C(=O)OC)c1ccccc1CON=C(C)c1cccc(C(F)(F)F)c1,AC50,[1],4.09 µM (active)
same,AC50,[2],2.08 µM (active)
same,AC50,[3],8.87 µM (active)
same,AC50,[4],1.59 µM (active)
same,AC50,[5],3.2 µM (active)
same,AC50,[6],3.9 µM (active)
same,AC50,[7],3.82 µM (active)
COc1cc(OC)nc(Sc2cccc(Cl)c2C(=O)O)n1,outcome,[1],inactive
same,outcome,[2],inactive
same,outcome,[3],inactive
same,outcome,[4],inactive
same,outcome,[5],inactive
same,outcome,[6],inactive
same,outcome,[7],inactive
CSC1=N[C@@](C)(c2ccccc2)C(=O)N1Nc1ccccc1,AC50,[1],20 µM (active)
same,AC50,[2],8.29 µM (active)
same,outcome,[3],inactive
same,AC50,[4],7.23 µM (active)
same,AC50,[5],8.81 µM (active)
same,AC50,[6],9.67 µM (active)
same,outcome,[7],inactive
CCOP(=S)(OCC)Oc1ccc([N+](=O)[O-])cc1,outcome,[1],inactive
same,AC50,[2],32.8 µM (active)
same,outcome,[3],inactive
same,outcome,[4],inactive
same,outcome,[5],inactive
same,AC50,[6],32.1 µM (active)
same,outcome,[7],inactive
same,outcome,[8],inactive
same,AC50,[10],3.28 µM (active)
CCOP(=S)(OCC)OC(Cl)C(Cl)(Cl)Cl (stereo not given),outcome,[1],inactive
same,AC50,[2],31.2 µM (active)
same,outcome,[3],inactive
same,AC50,[4],29.9 µM (active)
same,AC50,[5],25.9 µM (active)
same,AC50,[6],33.5 µM (active)
same,AC50,[7],13 µM (active)
CN1COCN(Cc2cnc(Cl)s2)C1=N[N+](=O)[O-],outcome,[1],inactive
same,outcome,[2],inactive
same,outcome,[3],inactive
same,outcome,[4],inactive
same,outcome,[5],inactive
same,outcome,[6],inactive
same,outcome,[7],inactive
COc1cccc(C(=O)NN(C(=O)c2cc(C)cc(C)c2)C(C)(C)C)c1C,outcome,[1],inactive
same,outcome,[2],inactive
same,outcome,[3],inactive
same,outcome,[5],inactive
same,outcome,[6],inactive
same,outcome,[7],inactive
CC(C)[C@H](C(=O)O[C@H](C#N)c1cccc(Oc2ccccc2)c1)c1ccc(Cl)cc1,outcome,[1],inactive
same,AC50,[2],12.3 µM (active)
same,outcome,[3],inactive
same,outcome,[5],inactive
same,AC50,[6],12 µM (active)
same,outcome,[7],inactive
same,outcome,[8],inactive
CCOP(=S)(OCC)SCCSCC,outcome,[1],inactive
same,outcome,[2],inactive
same,outcome,[3],inactive
same,outcome,[5],inactive
same,outcome,[6],inactive
same,outcome,[7],inactive
CC(C)N(C(=O)SCC(Cl)=C(Cl)Cl)C(C)C,AC50,[1],31.3 µM (active)
same,AC50,[2],31.8 µM (active)
same,AC50,[3],36.7 µM (active)
same,AC50,[5],31 µM (active)
same,AC50,[6],38 µM (active)
same,AC50,[7],31.5 µM (active)
CCCCSP(=O)(SCCCC)SCCCC,AC50,[1],20 µM (active)
same,outcome,[2],inactive
same,outcome,[3],inactive
same,AC50,[5],25.9 µM (active)
same,AC50,[6],36.2 µM (active)
same,AC50,[7],22.5 µM (active)
CC(=NC#N)N(C)Cc1ccc(Cl)nc1,outcome,[1],inactive
same,outcome,[2],inactive
same,outcome,[3],inactive
same,outcome,[5],inactive
same,outcome,[6],inactive
same,outcome,[7],inactive
CN(C)[C@@H]1C(=O)C(C(N)=O)=C(O)[C@@]2(O)C(=O)C3=C(O)c4c(O)cccc4[C@@](C)(O)[C@H]3[C@H](O)[C@@H]12,outcome,[1],inactive
same,outcome,[2],inactive
same,outcome,[3],inactive
same,outcome,[5],inactive
same,outcome,[6],inactive
same,outcome,[7],inactive
Cc1ccn2nc(S(=O)(=O)Nc3c(F)cccc3F)nc2n1,outcome,[1],inactive
same,outcome,[2],inactive
same,outcome,[3],inactive
same,outcome,[5],inactive
same,outcome,[6],inactive
same,outcome,[7],inactive
